High-throughput results: PubChem BioAssay, National Center for Advancing Translational Sciences (NCATS)
TGFb inhibitor: inhibitors of TGF-b signaling; HepG2 CAGA-GFP TGF-b/SMAD3 reporter, GFP fluorescence, 18 h; TGF-beta stimulated, 500 pg/mL final; Potency, µM (highest dose often 46.1 µM), without a hit: at the highest dose activity, negative = inhibition, actives largely listed as inhibitors; 410,000 compounds, 1.2% hits; AID 588855; also: % is scaled to controls: 0 for no effect and ±100 for the full control effect; nearly all actives have a fitted effect of over 65% in size
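Inhibition of TGF-beta-driven CAGA-GFP reporter expression in HEPG2 cells is measured by cellular GFP fluorescence after 18 h stimulation with 500 pg/mL recombinant TGF-beta in 1% FBS medium at 37 degrees C.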
HepG2 tox: kills HepG2 cells in TGF-b inhibitor counter-screen; Potency, µM (titrated, usually from 46.1 µM), for inactives: at the top dose activity change, negative = cytotoxicity, hits mostly cytotoxic; HepG2 CAGA-GFP viability, ATP luminescence, 18 h; AID 588856; 410,000 compounds, 0.76% hits
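CellTiter-Glo luminescence gave cytotoxicity after 18 hours at 37 degrees C. The cells were HepG2 CAGA-GFP in 1% FBS DMEM, stimulated with 500 pg/mL TGF-beta after compound addition. %Activity was normalised to no-cell wells (complete cell-killing) and DMSO (no toxicity), and curves were fitted and classified.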
S2 tox: reduces viability in counter-screen for ATXN expression inhibitors | S2 cells (HEK-293 line with an ATXN2-luciferase reporter) viability, CellTiter-Fluor protease fluorescence, 24 h | AID 651635 | Potency, µM (top dose mostly 56.7 µM), usual class: cytotoxic | 400,000 compounds, 0.49% hits; also: nearly all actives have a fitted effect of over 40% in size
KB-3-1 tox: KB-3-1 parental cell cytotoxicity | KB-3-1 viability, CellTiter-Glo ATP luminescence, 72 h | Potency, µM (series often up to 46.1 µM), actives largely listed as cytotoxic | 400,000 compounds, 1.4% hits | AID 1347075; also: % is scaled to controls: 0 for no effect and ±100 for the full control effect; nearly all actives have a fitted effect of over 60% in size
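Multi-concentration cytotoxicity screen in KB-3-1 cells grown in DMEM lacking phenol red with 10% FBS. After 72 h at 37 °C with compound, ATP-dependent luminescence was recorded.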
KB-V1 cytotox: KB-V1 MDR subline cytotoxicity | Potency, µM (doses to about 46.1 µM), most hits filed as cytotoxic | 400,000 compounds, 3.4% hits | AID 1347076 | KB-V1 MDR cells viability, CellTiter-Glo, 72 h; also: % is scaled to controls: 0 for no effect and ±100 for the full control effect; nearly all actives have a fitted effect of over 60% in size
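In this primary screen, KB-V1 cells overexpressing P-gp are incubated with library compounds (lowest to highest concentration) for 72 h at 37 degrees C before a luminescent ATP viability read.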
ATXN2 expr inh: ATXN2 expression inhibition; HEK-293 ATXN2-luciferase reporter, luminescence, 24 h; Potency, µM (series often up to 57 µM), inactives show at the highest dose activity change, negative = inhibition, usual class: inhibitors; 360,000 compounds, 0.72% hits; also: % is scaled to controls: 0 for no effect and ±100 for the full control effect; nearly all actives have a fitted effect of over 55% in size
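qHTS (up to 57 uM final) was run with 24 h compound exposure of reporter cells at 37 °C. Each well was multiplexed: SteadyGlo luminescence measured ATXN2-luciferase expression after a fluorogenic Gly-Phe-AFC viability readout (25 uM final).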
Starred values were filed as active, the others as inactive. Sampled rows, rich in hits. Any-hit rate of the full collection: about 5.9%. Calls follow the shape of the dose curve; as a rule, active = well fitted curve in the direction sought with a large enough effect; inconclusive = small, poorly fitted or top-dose-only effect, or another doubt; inactive = no such curve, though single readings can be large; an effect the other way counts as inactive or inconclusive. Potency is read from the fitted curve at half-maximal effect.

What do the screens show for `O=S(=O)(c1ccccc1C(F)(F)F)N1CCN(c2ncnc3sccc23)CC1`?
TGFb inhibitor: 12.6µM*; HepG2 tox: -42.8%; S2 tox: inactive; KB-3-1 tox: inconclusive; KB-V1 cytotox: inconclusive; ATXN2 expr inh: inconclusive

What do the screens show for `C=CCC1=C(C)C(OC(=O)C2C(C=C(C)C)C2(C)C)CC1=O` (stereo unspecified)?
S2 tox: 39.8µM*; ATXN2 expr inh: inconclusive

What do the screens show for `CC1=C(O)C(=O)C=C2C1=CC=C1[C@@]2(C)CC[C@@]2(C)[C@@H]3C[C@](C)(C(=O)O)CC[C@]3(C)CC[C@]12C`?
ATXN2 expr inh: 2.43µM*

Results for CCCCn1c(=O)c(C(=O)Nc2cnccn2)c(O)c2ccccc21 ?
TGFb inhibitor: 2.0%; HepG2 tox: -22.6%; S2 tox: inactive; KB-3-1 tox: 7.31µM*; KB-V1 cytotox: inconclusive; ATXN2 expr inh: -5.9%

How did C[C@@H]1CN([C@@H](C)CO)C(=O)CCCn2nncc2CO[C@H]1CN(C)C(=O)Nc1ccc(N2CCCCC2)cc1 do in these assays?
TGFb inhibitor: -3.3%; HepG2 tox: -18.4%; S2 tox: inactive; KB-3-1 tox: inactive; KB-V1 cytotox: inactive; ATXN2 expr inh: -0.6%

How did C[C@]12CCC(=O)C=C1C=CC1C2CC[C@@]2(C)C1CC[C@@H]2O (stereo partly specified) do in these assays?
TGFb inhibitor: 0.7%; HepG2 tox: -1.7%; S2 tox: inactive; KB-3-1 tox: inconclusive; KB-V1 cytotox: 3.66µM*; ATXN2 expr inh: -8.9%

Results for CC(C)=CC1C(C(=O)OCc2cccc(Oc3ccccc3)c2)C1(C)C (stereo unspecified) ?
S2 tox: inactive; ATXN2 expr inh: 12.4%

How did CCN(CC)S(=O)(=O)c1ccc(NN=C(C#N)C#N)cc1 do in these assays?
TGFb inhibitor: inconclusive; HepG2 tox: -52.8%; S2 tox: inconclusive; KB-3-1 tox: inactive; KB-V1 cytotox: inactive; ATXN2 expr inh: -23.5%

What do the screens show for `CC(C)c1ccc(C(O)P(=O)(OCc2ccccc2)c2ccc(N(C)C)cc2)cc1` (stereo unspecified)?
TGFb inhibitor: inconclusive; HepG2 tox: -82.5%; S2 tox: inconclusive; KB-3-1 tox: inactive; KB-V1 cytotox: inactive; ATXN2 expr inh: -31.2%

What do the screens show for `O=C(Cn1c(=O)oc2cc(S(=O)(=O)NCc3ccccc3)ccc21)Nc1cccc(F)c1`?
TGFb inhibitor: inconclusive; HepG2 tox: -45.1%; S2 tox: inactive; KB-3-1 tox: inactive; KB-V1 cytotox: inactive; ATXN2 expr inh: -7.6%

Results for CC(Cc1ccccc1)N(C)Cc1ccco1 (stereo unspecified) ?
S2 tox: inactive; ATXN2 expr inh: -0.4%

What do the screens show for `COc1ccccc1-c1nn2c(=O)cc(CN3CCN(C(=O)Nc4ccc(C)cc4Cl)CC3)nc2s1`?
TGFb inhibitor: -1.4%; HepG2 tox: -1.5%; S2 tox: inconclusive; KB-3-1 tox: inconclusive; KB-V1 cytotox: inconclusive; ATXN2 expr inh: -10.4%

What do the screens show for `C[N+](C)(C)CC1CCCc2ccccc2C1=O` (stereo unspecified)?
TGFb inhibitor: inconclusive; HepG2 tox: -6.6%; S2 tox: inconclusive; KB-3-1 tox: inconclusive; KB-V1 cytotox: inactive; ATXN2 expr inh: inconclusive

Results for Cc1cccc(C(=O)Nc2nnc(SCC(=O)NCc3ccco3)s2)c1 ?
TGFb inhibitor: inconclusive; HepG2 tox: -13.0%; S2 tox: inactive; KB-3-1 tox: inactive; KB-V1 cytotox: inactive; ATXN2 expr inh: 3.5%

Results for CN(C)C1(CNC(=O)c2ccc(NS(=O)(=O)c3ccc(Cl)c(Cl)c3)cc2)CCCCC1 ?
TGFb inhibitor: -6.6%; HepG2 tox: -25.9%; S2 tox: inactive; KB-3-1 tox: inactive; KB-V1 cytotox: inactive; ATXN2 expr inh: -8.3%

Results for N#Cc1ccc(Cn2cc(C=O)c3ccccc32)cc1 ?
TGFb inhibitor: 1.41µM*; HepG2 tox: -47.3%; S2 tox: inactive; KB-3-1 tox: inactive; KB-V1 cytotox: inactive; ATXN2 expr inh: inconclusive

Results for CC(C)=CCN1CC[C@]2(C)c3cc(O)ccc3C[C@H]1[C@H]2C ?
S2 tox: inactive

Results for CC(C)CCOC(=O)c1c(N)n(CC2CCCO2)c2nc3ccccc3nc12 (stereo unspecified) ?
TGFb inhibitor: 11.2µM*; HepG2 tox: -0.3%; S2 tox: inactive; KB-3-1 tox: inactive; KB-V1 cytotox: inconclusive; ATXN2 expr inh: -13.7%

What do the screens show for `O=C(c1ccc(C(F)(F)F)cc1)C1CCCN(Cc2ccncc2)C1` (stereo unspecified)?
TGFb inhibitor: -28.2%; HepG2 tox: -6.3%; KB-3-1 tox: inconclusive; KB-V1 cytotox: 7.31µM*; ATXN2 expr inh: -34.1%

How did CCOC(=O)Cn1c(=O)oc2cc(S(=O)(=O)Nc3cc(OC)cc(OC)c3)ccc21 do in these assays?
TGFb inhibitor: inconclusive; HepG2 tox: -32.4%; KB-3-1 tox: inactive; KB-V1 cytotox: inactive

Results for CC1=CC2/C=C(\C)CCC(O)C(O)/C=C/C(=O)C23C(=O)NC(CC(C)C)C3C1C (stereo unspecified) ?
TGFb inhibitor: 3.16µM*; HepG2 tox: -116.5%; KB-3-1 tox: 4.61µM*; KB-V1 cytotox: inconclusive; ATXN2 expr inh: inconclusive

Results for Cc1ccccc1C1=NCC(=O)N(CC(=O)NCc2ccco2)c2sc3c(c21)CCCC3 ?
TGFb inhibitor: -17.3%; HepG2 tox: -43.7%; S2 tox: inconclusive; KB-3-1 tox: inactive; KB-V1 cytotox: 18.4µM*; ATXN2 expr inh: inconclusive

How did CCn1nc(-c2cccs2)nc2c(=O)n(C)c(=O)nc1-2 do in these assays?
TGFb inhibitor: inconclusive; HepG2 tox: 0.355µM*; S2 tox: inactive; KB-3-1 tox: inconclusive; KB-V1 cytotox: inconclusive; ATXN2 expr inh: 6.0%

How did O=C1NC(=O)N(Cc2ccccc2)C(=O)/C1=C/C=C/c1ccco1 do in these assays?
TGFb inhibitor: 11.2µM*; HepG2 tox: -17.5%; S2 tox: 20µM*; KB-3-1 tox: 14.6µM*; KB-V1 cytotox: inactive; ATXN2 expr inh: inconclusive

Results for COc1cc2nc(CN3CC=C(c4ccccc4)CC3)[nH]c(=O)c2cc1OC ?
TGFb inhibitor: inconclusive; HepG2 tox: -30.8%; S2 tox: inactive; KB-3-1 tox: 7.31µM*; KB-V1 cytotox: inconclusive; ATXN2 expr inh: 1µM*

Results for Cc1ccc(CN2CCCC(C(=O)c3cccc(C(F)(F)F)c3)C2)o1 (stereo unspecified) ?
TGFb inhibitor: inconclusive; HepG2 tox: -8.5%; KB-3-1 tox: inactive; KB-V1 cytotox: inconclusive; ATXN2 expr inh: -18.7%
